The supplement of paper PMC11732987, “Enantioselective OTUD7B fragment discovery through chemoproteomics screening and high-throughput optimisation” (Communications Chemistry, 2025)

Legend:
Assay in all cases: log2 ratio of Biotin-Ahx-Ub-VS probe labelling (fragment/DMSO); higher = less target engagement (more negative = stronger competition), active = hit call of the paper (q ≤ 0.05, log2 ratio ≤ -1)
Conditions in all cases: compound concentration: 200 uM; treatment time: 3 h
USP16 = USP16 (UniProt Q9Y5T5)
Sequence of USP16 (Q9Y5T5 whole entry, looked up, the tested form may be a part): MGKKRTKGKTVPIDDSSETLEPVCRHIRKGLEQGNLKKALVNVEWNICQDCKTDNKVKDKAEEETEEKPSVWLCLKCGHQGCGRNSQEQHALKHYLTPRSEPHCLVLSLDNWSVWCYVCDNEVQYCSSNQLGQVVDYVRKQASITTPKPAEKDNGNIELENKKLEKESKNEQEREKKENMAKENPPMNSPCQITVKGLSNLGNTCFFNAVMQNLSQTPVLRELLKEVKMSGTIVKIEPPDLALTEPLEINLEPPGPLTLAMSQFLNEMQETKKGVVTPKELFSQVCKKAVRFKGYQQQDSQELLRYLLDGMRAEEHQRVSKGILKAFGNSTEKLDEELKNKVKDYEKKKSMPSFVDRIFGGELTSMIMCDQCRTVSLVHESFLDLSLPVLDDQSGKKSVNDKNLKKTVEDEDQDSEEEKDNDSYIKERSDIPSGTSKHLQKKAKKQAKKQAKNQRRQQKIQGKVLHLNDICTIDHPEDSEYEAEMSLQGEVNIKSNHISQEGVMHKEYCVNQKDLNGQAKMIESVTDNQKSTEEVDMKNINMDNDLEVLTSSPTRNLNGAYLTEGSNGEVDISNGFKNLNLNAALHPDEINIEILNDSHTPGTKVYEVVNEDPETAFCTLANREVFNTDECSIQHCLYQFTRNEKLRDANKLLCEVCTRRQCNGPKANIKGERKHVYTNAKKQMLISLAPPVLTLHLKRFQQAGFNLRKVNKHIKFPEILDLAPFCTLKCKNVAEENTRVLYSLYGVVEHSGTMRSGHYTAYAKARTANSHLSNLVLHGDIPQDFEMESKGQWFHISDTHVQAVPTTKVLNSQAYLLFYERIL
Summary of the method: (§1)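 HEK293T lysate in Tris/CHAPS/IGEPAL buffer with protease inhibitors (495 µg per sample) was given fragment at 200 µM or vehicle for 3 h, in triplicate. It then received Biotin-Ahx-Ub-VS at 0.5 µM final for 1 h. Labelled DUBs were NeutrAvidin-enriched, digested with LysC and trypsin, and run by diaPASEF LC-MS/MS. Values are average log2 fragment/vehicle ratios by unpaired t-test on global-median-normalised Spectronaut quantities of proteins with ≥2 unique peptides.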

USP19 = molecular target: T1, USP19 (UniProt O94966)
T1 sequence (whole entry): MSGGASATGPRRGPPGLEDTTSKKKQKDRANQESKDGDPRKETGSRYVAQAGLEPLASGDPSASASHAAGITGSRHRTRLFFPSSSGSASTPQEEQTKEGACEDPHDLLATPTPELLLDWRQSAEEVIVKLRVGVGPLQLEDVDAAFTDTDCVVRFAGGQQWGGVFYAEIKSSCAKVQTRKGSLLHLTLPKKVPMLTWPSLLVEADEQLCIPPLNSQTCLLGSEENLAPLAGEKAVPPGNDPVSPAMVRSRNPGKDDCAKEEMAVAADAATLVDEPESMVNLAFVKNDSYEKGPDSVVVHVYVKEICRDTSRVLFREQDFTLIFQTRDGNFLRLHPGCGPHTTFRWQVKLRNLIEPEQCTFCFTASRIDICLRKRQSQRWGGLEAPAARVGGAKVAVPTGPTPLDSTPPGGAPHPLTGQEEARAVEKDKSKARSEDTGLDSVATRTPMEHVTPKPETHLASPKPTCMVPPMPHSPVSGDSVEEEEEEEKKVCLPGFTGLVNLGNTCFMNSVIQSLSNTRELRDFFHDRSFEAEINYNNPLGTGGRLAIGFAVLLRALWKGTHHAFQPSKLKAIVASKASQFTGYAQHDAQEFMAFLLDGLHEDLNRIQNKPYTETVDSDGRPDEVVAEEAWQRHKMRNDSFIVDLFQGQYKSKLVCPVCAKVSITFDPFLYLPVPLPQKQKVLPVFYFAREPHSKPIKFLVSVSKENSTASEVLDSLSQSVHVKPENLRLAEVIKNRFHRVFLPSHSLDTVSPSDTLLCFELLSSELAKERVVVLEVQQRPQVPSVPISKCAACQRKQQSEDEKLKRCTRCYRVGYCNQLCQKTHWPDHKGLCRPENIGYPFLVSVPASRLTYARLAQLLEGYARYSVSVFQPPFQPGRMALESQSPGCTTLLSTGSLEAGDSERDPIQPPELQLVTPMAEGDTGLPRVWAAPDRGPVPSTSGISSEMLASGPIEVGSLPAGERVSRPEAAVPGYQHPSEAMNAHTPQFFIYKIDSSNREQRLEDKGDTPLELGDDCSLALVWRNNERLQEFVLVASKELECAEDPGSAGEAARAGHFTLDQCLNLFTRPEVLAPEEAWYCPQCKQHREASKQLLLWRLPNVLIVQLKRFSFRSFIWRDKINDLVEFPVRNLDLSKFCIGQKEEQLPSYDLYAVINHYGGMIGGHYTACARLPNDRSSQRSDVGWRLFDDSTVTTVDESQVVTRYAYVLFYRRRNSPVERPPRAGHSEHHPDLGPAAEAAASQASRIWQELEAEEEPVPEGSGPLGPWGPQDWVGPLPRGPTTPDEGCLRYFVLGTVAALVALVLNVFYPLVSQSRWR
Summary of the method: as §1

USP24 = USP24 (UniProt Q9UPU5)
Sequence of USP24 (Q9UPU5 whole entry): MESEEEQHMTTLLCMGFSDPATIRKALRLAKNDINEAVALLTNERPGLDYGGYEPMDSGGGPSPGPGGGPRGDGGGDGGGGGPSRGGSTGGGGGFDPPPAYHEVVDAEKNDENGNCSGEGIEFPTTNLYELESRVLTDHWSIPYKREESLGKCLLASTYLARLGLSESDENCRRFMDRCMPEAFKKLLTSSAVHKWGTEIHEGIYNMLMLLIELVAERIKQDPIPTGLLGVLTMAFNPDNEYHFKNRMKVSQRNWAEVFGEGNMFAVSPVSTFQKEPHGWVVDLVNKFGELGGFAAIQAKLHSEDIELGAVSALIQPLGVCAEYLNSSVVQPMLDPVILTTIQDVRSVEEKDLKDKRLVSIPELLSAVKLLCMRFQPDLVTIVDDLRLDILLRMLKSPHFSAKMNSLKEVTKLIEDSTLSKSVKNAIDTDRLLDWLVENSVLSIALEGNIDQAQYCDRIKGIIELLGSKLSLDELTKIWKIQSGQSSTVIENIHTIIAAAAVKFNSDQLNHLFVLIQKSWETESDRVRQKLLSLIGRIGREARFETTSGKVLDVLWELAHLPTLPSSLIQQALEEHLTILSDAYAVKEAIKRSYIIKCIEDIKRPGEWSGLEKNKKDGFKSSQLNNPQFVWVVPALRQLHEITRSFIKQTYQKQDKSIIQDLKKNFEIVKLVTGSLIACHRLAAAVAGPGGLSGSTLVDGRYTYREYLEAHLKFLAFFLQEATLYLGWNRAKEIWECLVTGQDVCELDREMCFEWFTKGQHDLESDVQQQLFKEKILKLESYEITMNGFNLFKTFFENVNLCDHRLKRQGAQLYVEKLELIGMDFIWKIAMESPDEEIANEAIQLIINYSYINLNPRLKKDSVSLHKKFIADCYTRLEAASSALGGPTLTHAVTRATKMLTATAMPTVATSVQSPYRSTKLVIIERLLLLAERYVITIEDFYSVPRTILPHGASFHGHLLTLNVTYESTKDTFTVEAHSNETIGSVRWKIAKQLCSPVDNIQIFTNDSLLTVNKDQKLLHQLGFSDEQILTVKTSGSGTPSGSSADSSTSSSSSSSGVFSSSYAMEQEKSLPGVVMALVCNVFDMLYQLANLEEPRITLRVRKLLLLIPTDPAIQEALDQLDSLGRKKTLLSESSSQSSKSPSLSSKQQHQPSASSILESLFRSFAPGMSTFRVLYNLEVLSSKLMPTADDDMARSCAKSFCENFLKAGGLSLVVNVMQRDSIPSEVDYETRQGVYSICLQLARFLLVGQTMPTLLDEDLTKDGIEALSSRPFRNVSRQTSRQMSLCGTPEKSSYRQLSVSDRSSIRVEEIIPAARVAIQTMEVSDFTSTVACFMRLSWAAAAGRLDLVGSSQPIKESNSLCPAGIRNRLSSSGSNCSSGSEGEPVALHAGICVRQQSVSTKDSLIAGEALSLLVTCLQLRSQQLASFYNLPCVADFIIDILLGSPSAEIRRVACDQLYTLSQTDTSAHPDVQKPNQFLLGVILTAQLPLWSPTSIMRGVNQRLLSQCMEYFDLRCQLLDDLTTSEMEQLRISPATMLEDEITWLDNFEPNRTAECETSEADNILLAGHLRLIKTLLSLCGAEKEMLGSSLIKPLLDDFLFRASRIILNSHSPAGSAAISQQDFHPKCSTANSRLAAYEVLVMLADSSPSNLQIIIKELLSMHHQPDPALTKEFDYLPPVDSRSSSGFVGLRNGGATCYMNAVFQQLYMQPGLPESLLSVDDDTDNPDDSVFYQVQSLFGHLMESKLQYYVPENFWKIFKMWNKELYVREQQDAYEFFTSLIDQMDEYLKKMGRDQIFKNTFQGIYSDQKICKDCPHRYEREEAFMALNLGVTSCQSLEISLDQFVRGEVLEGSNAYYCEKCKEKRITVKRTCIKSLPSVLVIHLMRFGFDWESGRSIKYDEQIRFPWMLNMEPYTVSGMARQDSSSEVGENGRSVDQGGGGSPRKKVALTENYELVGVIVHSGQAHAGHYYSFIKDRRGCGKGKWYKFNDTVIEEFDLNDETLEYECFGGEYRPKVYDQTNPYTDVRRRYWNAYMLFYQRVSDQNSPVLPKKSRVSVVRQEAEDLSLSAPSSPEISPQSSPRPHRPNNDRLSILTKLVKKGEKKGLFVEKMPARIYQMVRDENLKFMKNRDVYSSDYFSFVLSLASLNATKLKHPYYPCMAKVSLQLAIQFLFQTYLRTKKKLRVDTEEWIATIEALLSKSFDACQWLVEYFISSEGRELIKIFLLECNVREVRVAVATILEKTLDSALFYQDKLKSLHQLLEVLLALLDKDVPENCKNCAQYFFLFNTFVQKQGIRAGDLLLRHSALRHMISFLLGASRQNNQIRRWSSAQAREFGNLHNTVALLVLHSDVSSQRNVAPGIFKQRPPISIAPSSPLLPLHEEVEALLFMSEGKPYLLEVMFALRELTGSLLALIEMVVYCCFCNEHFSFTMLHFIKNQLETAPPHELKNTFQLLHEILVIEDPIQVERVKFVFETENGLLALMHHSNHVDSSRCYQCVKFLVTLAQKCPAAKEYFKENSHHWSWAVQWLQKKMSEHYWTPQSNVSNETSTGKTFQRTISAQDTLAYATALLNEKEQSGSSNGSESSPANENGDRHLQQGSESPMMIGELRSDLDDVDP
Summary of the method: as §1

USP25 = molecular target: T2, USP25 (UniProt Q9UHP3)
T2 sequence (whole entry): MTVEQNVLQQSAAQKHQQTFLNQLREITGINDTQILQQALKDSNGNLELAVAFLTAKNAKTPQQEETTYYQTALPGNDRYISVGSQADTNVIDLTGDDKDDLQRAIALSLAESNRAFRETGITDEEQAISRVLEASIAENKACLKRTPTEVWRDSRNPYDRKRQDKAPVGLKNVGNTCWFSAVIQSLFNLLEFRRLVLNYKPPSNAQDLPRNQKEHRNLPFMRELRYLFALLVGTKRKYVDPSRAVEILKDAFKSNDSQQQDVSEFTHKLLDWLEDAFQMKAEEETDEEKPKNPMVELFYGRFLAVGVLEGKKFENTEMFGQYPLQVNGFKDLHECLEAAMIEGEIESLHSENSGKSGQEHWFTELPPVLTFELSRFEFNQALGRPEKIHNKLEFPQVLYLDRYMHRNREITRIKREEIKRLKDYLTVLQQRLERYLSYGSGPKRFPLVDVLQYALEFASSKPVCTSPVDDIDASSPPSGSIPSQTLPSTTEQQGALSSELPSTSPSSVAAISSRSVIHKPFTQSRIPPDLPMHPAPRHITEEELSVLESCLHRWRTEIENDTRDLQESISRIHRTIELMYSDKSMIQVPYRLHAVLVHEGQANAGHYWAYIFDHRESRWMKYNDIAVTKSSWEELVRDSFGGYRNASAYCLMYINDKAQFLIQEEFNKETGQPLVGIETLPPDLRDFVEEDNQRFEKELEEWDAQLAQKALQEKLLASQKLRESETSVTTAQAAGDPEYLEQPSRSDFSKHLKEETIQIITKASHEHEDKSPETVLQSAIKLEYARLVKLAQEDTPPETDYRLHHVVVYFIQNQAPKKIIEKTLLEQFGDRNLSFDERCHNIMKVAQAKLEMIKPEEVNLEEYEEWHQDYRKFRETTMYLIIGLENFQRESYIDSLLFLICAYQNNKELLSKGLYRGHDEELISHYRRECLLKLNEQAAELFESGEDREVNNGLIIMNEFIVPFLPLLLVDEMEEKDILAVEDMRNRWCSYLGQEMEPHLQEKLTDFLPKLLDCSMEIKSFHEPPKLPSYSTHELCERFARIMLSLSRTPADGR
Summary of the method: as §1

USP28 = molecular target: T3, USP28 (UniProt Q96RU2)
T3 sequence (whole entry): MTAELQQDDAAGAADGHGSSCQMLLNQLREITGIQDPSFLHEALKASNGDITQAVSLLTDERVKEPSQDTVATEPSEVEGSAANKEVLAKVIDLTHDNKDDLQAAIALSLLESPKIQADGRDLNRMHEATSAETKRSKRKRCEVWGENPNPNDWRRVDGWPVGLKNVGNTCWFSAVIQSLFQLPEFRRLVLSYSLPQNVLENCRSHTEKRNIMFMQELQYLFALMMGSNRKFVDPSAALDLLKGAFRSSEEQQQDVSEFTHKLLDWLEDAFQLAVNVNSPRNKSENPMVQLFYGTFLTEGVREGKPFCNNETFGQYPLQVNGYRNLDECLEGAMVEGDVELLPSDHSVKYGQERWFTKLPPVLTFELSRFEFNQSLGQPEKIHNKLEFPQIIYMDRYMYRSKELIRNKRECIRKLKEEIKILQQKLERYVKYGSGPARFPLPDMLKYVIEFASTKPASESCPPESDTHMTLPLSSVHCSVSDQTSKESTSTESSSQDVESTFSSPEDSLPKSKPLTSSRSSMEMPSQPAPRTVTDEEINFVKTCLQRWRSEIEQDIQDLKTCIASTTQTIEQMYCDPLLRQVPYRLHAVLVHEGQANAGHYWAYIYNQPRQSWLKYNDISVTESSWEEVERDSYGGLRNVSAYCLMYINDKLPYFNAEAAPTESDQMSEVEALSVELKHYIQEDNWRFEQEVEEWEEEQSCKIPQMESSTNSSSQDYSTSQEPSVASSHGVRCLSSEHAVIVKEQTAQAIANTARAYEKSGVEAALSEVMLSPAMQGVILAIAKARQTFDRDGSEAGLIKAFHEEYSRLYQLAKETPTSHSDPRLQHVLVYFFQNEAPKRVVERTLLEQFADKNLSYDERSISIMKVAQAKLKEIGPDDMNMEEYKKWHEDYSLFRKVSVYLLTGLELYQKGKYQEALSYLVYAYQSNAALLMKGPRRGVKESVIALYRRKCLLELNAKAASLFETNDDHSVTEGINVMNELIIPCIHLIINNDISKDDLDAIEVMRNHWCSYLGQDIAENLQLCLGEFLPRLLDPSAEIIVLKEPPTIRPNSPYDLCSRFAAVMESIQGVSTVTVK
Summary of the method: as §1

Measured: log2 ratio of Biotin-Ahx-Ub-VS probe labelling

COc1ccc(C2CCCN2C(=O)CCl)c(OC)c1 (stereo not given)
inactive: USP16 -0.285 | USP19 -0.593 | USP24 -0.807 | USP25 -0.175 | USP28 -0.41
